Screening data: PubChem, several laboratories
H9c2 protect: modulators protecting cardiomyocytes from myocardial damage | H9c2 cardiomyocytes, H2O2 injury protection, ATPLite, 2 h | protection from H2O2 cell death, % at 20 µM | actives 0.63% (n = 360,000) | AID 588492;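 active means compounds giving at least 50% protection of heart cells from peroxide-induced death in the single-dose screen, raw or plate-pattern-corrected value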
Jurkat NFkB inh: lowers PMA/ionomycin-induced NF-kB signal in Jurkat cells; PMA/ionomycin-induced NF-kB luciferase reporter, luminescence; inhibition, % at 4 µM; actives 0.53% (n = 330,000); AID 435003; in the data active means inhibition above about 50%
COUP-TFII inh: blocks human COUP-TFII nuclear receptor; P24468; HEK293T NGFI-A luciferase reporter, luminescence; inhibition, % at 8.6 µM; actives 0.7% (n = 370,000); AID 686940;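 active means inhibition above a per-plate cutoff, mean inhibition of test wells between control levels plus 3 SD, cut at about 38% in these data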;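 further: cells cotransfected with COUP-TFII expression vector driving the NGFI-A reporter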
Target sequence (P24468 whole entry, looked up): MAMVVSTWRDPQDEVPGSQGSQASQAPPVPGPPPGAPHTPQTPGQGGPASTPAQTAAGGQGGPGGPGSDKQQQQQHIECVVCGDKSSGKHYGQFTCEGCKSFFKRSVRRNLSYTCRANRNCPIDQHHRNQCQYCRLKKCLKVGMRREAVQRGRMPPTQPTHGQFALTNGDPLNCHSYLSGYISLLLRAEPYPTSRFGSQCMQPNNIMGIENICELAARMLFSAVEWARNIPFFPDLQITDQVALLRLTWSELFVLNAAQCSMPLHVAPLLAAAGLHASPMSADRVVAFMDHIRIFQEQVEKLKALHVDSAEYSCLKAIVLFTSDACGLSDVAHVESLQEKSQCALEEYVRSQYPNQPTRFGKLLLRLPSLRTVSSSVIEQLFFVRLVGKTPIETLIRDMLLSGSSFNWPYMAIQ
Gli-Sufu block: Gli-Sufu pathway antagonism; actives 0.74% (n = 340,000); Sufu-KO-LIGHT fibroblasts, Gli luciferase reporter luminescence; AID 588413; inhibition, % at 5 µM;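 active means inhibition above about 55%, limit read from the data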
TAG inh: inhibitors of triacylglycerol accumulation; actives 0.66% (n = 230,000); inhibition, % at 12.5 µM; H9c2 cells, Nile Red lipid (TAG) fluorescence; cells loaded with 200 µM oleic acid;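 active means pattern-corrected inhibition of lipid staining of at least 50% with the nuclear-stain viability signal not falling by more than 50%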
697 NFkB inh: inhibitors of the PMA/ionomycin-induced NF-kB reporter in 697 B cells. inhibition, % at 4 µM. actives 0.33% (n = 330,000). AID 435022. 697 B-cell NF-kB luciferase reporter, 16 h; in the data active means inhibition above about 35%
TAG conf: triacylglycerol accumulation inhibition, confirmation; inhibition, % at 12.5 µM; actives 71% (n = 990); AID 651629; H9c2 lipid accumulation, Nile Red fluorescence; cells loaded with 200 µM oleic acid; shares compounds with TAG inh;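 active means mean inhibition across replicates of 40% or more; inactive means mean inhibition below 40%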
Large screens that a line does not name were inactive (follow-up assays come after a bar, where shown). In the library only some 2.6% were active in any assay of this set; here they are far more common.

CCCCN(C)C(=O)c1ccc(Nc2nc(C(N)Cc3ccc(C(F)(F)F)cc3)cs2)nc1 (stereo not drawn)	TAG inh 56 (no result: Jurkat NFkB inh, Gli-Sufu block, 697 NFkB inh) | TAG conf 71
CCN(CC(=O)Nc1ccc(C(=O)Nc2ccc(OC)cc2)cc1)Cc1nc2ccccc2c(=O)[nH]1	TAG inh 55 | TAG conf 50
COc1cc(CCCN2CCNC[C@@H]2c2ccccc2)cc(OC)c1OC	TAG inh 85 | TAG conf inactive
COc1ccc(NC(=O)N(C)C[C@H]2OCc3cn(nn3)CCCC(=O)N([C@H](C)CO)C[C@@H]2C)cc1	none (no result: H9c2 protect, Jurkat NFkB inh, Gli-Sufu block, TAG inh, 697 NFkB inh)
COc1cc(CNC(=O)Nc2nc(C(N)Cc3ccc(C(F)(F)F)cc3)cs2)cc(OC)c1OC (stereo not drawn)	TAG inh 76 (no result: Jurkat NFkB inh, Gli-Sufu block, 697 NFkB inh) | TAG conf 88
CN1/C(=C\C(=O)CSc2nnc(NCc3ccccc3)s2)C(C)(C)c2ccccc21	none (no result: TAG inh)
COc1cccc(/C=C/C(=C2/C(=O)N(c3ccccc3)N=C2C)c2ccc(C)cc2)c1OC	TAG inh 112 | TAG conf 129
CC(=O)OCC(=O)C1(O)CCC2C3CCC4=CC(=O)C=CC4(C)C3(F)C(O)CC21C (stereo not drawn)	none (no result: Jurkat NFkB inh, 697 NFkB inh)
C[C@@H]1C=CCCO[C@]12C(=O)N(Cc1ccc(F)cc1)c1ccccc12	none (no result: H9c2 protect, Jurkat NFkB inh, Gli-Sufu block, TAG inh, 697 NFkB inh)
COC(=O)C1=C(C)N(Cc2ccc(F)cc2)C(=S)NC1c1cccc(OC)c1 (stereo not drawn)	none (no result: H9c2 protect, Jurkat NFkB inh, Gli-Sufu block, TAG inh, 697 NFkB inh)
CCCCCCN1Cc2ccccc2C1	none
CCCCCCC(=O)N(O)C1CC(=O)N(c2ccc(C)cc2)C1=O (stereo not drawn)	none (no result: TAG inh)
CC1(C)CC(=O)C=C(c2ccc(COC(=O)c3ccc(Br)cc3)cc2)C1=O	none (no result: H9c2 protect, Jurkat NFkB inh, Gli-Sufu block, TAG inh, 697 NFkB inh)
Cc1cc(NC(=O)c2sccc2C)n(-c2nc3ccccc3[nH]2)n1	TAG inh 64 | TAG conf 59
CC(C)=CCNc1ncnc2c1c(C#N)cn2C1OC(CO)C(O)C1O (stereo not drawn)	TAG inh 58 (no result: Jurkat NFkB inh, 697 NFkB inh) | TAG conf 46
C[C@H]1C2CC(OC(=O)Nc3cccc(Cl)c3)C(C2)[C@H]2CCCCN21 (stereo partly drawn)	none (no result: H9c2 protect, Jurkat NFkB inh, Gli-Sufu block, TAG inh, 697 NFkB inh)
COc1ccc(NC(=O)N(C)[C@H]2C[C@H]3c4[nH]c5ccc(-c6ccc7c(c6)OCO7)cc5c4CCN3C[C@H]2[C@H](C)O)cc1	H9c2 protect 54, TAG inh 60 (no result: Jurkat NFkB inh, Gli-Sufu block, 697 NFkB inh) | TAG conf 66
Cc1cc(NC(=O)c2cccs2)n(-c2nc3ccccc3[nH]2)n1	none (no result: Gli-Sufu block)
COC(=O)[C@]12C[C@H](CC(=O)N3CCCCC3)C(=O)N(CCC3=CCCCC3)C1=C[C@H](C(C)(C)C)O[C@@H]2C	none (no result: H9c2 protect, Jurkat NFkB inh, Gli-Sufu block, TAG inh, 697 NFkB inh)
COc1ccc(-c2nc(NC(=O)C3CCN(c4nc5ccccc5o4)CC3)sc2C)cc1	TAG inh 66 | TAG conf 58
c1ccc(Oc2nc(-c3ccccn3)nc3ccccc23)cc1	TAG inh 72 | TAG conf 51
O=C(Oc1ccc(Cl)c2ccccc12)N1CCCCC1	none
Fc1ccc(Oc2nc(-c3ccccn3)nc3ccccc23)cc1	TAG inh 56 | TAG conf 42
CC(SCc1ccccc1)C(=O)Nc1ccc(F)cc1 (stereo not drawn)	none
Cc1cccc(NC(=O)c2ccc([N+](=O)[O-])o2)c1C	TAG inh 71 | TAG conf 62
CCOc1c(Br)cc(CNC2CCCCCCC2)cc1OC	TAG inh 70 | TAG conf 80
Cc1nc(N/N=C/c2cccc(F)c2)cc(N2CCOCC2)n1	TAG inh 64 | TAG conf 68
O=C(NC(=S)N(Cc1ccccc1)Cc1ccccc1)C1CCCCC1	TAG inh 54 | TAG conf inactive
COc1ccc(C(=O)NNC(=O)Cc2ccc(-c3ccccc3)cc2)cc1OC	TAG inh 57 | TAG conf inactive
CN(C)c1ccc(/C=N\NC(=O)c2cccc(S(=O)(=O)N(C)C)c2)cc1	none (no result: H9c2 protect, Jurkat NFkB inh, Gli-Sufu block, TAG inh, 697 NFkB inh)
COc1ccc(CCNC(=O)Cc2cc(OC)c(OC)cc2[N+](=O)[O-])cc1OC	none
COC(=O)c1cc(C(=O)N2CCN(c3cccc(Cl)c3)CC2)cc([N+](=O)[O-])c1	TAG inh 63 | TAG conf 56
CCC(C)NCCOCCOc1ccc(Cl)c2ccccc12 (stereo not drawn)	TAG inh 53 | TAG conf 45
Cn1c(COc2ccccc2)nnc1SCC(=O)Nc1ccccc1-c1ccccc1	none (no result: H9c2 protect, Jurkat NFkB inh, Gli-Sufu block, TAG inh, 697 NFkB inh)
CCOC(=O)C1CCCCN1C(=O)c1cc2ccc(OC)cc2c2cc(OC)c(OC)cc12 (stereo not drawn)	TAG inh 54 (no result: Jurkat NFkB inh, 697 NFkB inh) | TAG conf inactive
CC(=O)OCC(=O)[C@@]12OC3(CCCC3)O[C@@H]1C[C@H]1[C@@H]3CCC4=CC(=O)C=C[C@]4(C)[C@@]3(F)[C@@H](O)C[C@@]12C	TAG inh 57 | TAG conf 64
CCn1c(SCC(=O)NN=Cc2c[nH]c3ccccc23)nc2ccccc21	none (no result: H9c2 protect, Jurkat NFkB inh, Gli-Sufu block, TAG inh, 697 NFkB inh)
COC(=O)[C@]12C[C@H](CC(=O)N3CCSCC3)C(=O)N(CCC3=CCCCC3)C1=C[C@H](C1CCCC1)O[C@@H]2C	none (no result: H9c2 protect, Jurkat NFkB inh, Gli-Sufu block, TAG inh, 697 NFkB inh)
CC(C)Sc1nnc(NC(=O)c2ccco2)s1	TAG inh 55 | TAG conf inactive
CC(C)CNC(=O)c1coc(=O)c(Br)c1	TAG inh 60 | TAG conf inactive
COC(=O)N1Cc2ccnnc2CC1c1ccccc1-c1ccc(OC)cc1 (stereo not drawn)	none (no result: H9c2 protect, Jurkat NFkB inh, Gli-Sufu block, TAG inh, 697 NFkB inh)
O=C(NC1CCCCN(Cc2cccc(Cl)c2)C1=O)c1ccc(F)c(F)c1 (stereo not drawn)	none (no result: H9c2 protect, Jurkat NFkB inh, Gli-Sufu block, TAG inh, 697 NFkB inh)
CCOc1ccc2nc(NC(=O)CN3CCN(C)CC3)sc2c1	TAG inh 68 | TAG conf inactive
COC(=O)C1=C(C)N(Cc2ccc(C(F)(F)F)cc2)C(=NCc2ccc3c(c2)OCO3)NC1c1ccccc1C(F)(F)F (stereo not drawn)	none (no result: H9c2 protect, Jurkat NFkB inh, Gli-Sufu block, TAG inh, 697 NFkB inh)
Cc1ccc(NC(=O)[C@H]2CC(=O)O[C@@H]2c2ccccc2)cc1C	none (no result: H9c2 protect, Jurkat NFkB inh, Gli-Sufu block, TAG inh, 697 NFkB inh)
COc1ccc(-c2cc(C(F)F)n3ncc(C(=O)N4CCc5ccccc54)c3n2)cc1	none (no result: TAG inh)
